Screening results deposited in PubChem by National Center for Advancing Translational Sciences (NCATS).
An excerpt weighted towards active compounds, which were near 6.6% of everything screened.
RGS4 inh – inhibitors of human regulator of G protein signaling 4 | Transcreener GDP fluorescence polarization, RGS4-accelerated GTP hydrolysis | hit rate 0.039% among 390,000 | Potency, µM (titrated, usually from 114 µM), for the others: at the highest dose activity change, negative = inhibition, most hits filed as inhibitors | AID 504845; note: % is set by controls: 0 for no effect and ±100 for the full control effect; nearly all actives have a fitted effect of over 75% in size
Target sequence (P49798 whole entry, looked up): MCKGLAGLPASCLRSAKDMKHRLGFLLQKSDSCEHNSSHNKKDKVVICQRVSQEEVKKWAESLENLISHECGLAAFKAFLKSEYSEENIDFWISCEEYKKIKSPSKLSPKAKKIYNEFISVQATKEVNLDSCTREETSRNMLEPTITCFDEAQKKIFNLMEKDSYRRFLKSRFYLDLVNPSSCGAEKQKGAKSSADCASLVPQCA
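MLSMR compounds (23 nl, pin-transferred) preincubated 10 min at room temperature with a 500nM (2x) first reagent, then RGS4 at 900nM (2x) plus Transcreener GDP mix added; fluorescence polarization (620/688 nm) read before and after 90 min at 30 °C.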
SW480 rerep – inducers of DNA re-replication in SW480 colon cancer cells; Potency, µM (doses to about 46.1 µM), inactives show top-dose re-replication activation, usual class: activators; SW480 DNA re-replication, Hoechst DNA content imaging, 48 h; hit rate 1.8% among 340,000; AID 624297; note: % of control where 0% means no effect; nearly all actives have a fitted effect of over 55% in size
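First, 250 cells per well were seeded. Next, compound or vehicle (23 nL) was pinned in, plates sat 48 hr at 37 C. Finally Hoechst was added for 40 min before fluorescence scanning.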
PTAP TSG101 blk – blocks PTAP/TSG101 interaction to inhibit HIV-1 budding. Q99816. Potency, µM (doses to about 115 µM), for the others: at the highest dose activity change, negative = inhibition, most hits filed as inhibitors. AID 493005. Fluorescence polarization, FITC-PTAP peptide / Tsg101 binding. 340,000 tested, under 10 active; active = well fitted inhibition curve with a large enough effect in the main read-out, with a control signal flat, not every such curve was filed as active; inconclusive = small, poorly fitted or top-dose-only effect, or effect the other way, or a change in a side signal; inactive = no such curve, though single readings can be large or run the other way; note: % of control where 0% means no effect
Target sequence (Q99816 whole entry, looked up): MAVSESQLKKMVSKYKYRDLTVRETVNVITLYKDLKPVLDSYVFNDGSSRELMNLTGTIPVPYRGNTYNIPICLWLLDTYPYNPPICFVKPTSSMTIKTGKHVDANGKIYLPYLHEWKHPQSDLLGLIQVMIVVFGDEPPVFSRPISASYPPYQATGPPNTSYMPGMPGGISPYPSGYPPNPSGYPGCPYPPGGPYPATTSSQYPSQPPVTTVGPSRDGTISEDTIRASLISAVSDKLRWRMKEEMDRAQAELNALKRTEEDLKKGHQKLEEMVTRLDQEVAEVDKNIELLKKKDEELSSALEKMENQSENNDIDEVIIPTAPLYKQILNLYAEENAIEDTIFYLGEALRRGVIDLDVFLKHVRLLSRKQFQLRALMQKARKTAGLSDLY
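FP read-out: FITC-PTAP peptide, 50 nM final, binding Tsg101 binding domain, 10 uM final; 20 min, r.t.; 10 mM HEPES pH 7.5, 0.15 M NaCl, 0.01% Tween 20, 3 mM EDTA, 0.1 mM TCEP.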
KB-3-1 tox – kills parental KB-3-1 adenocarcinoma cells; KB-3-1 viability, CellTiter-Glo ATP luminescence, 72 h; Potency, µM (doses to about 46.1 µM), usual class: cytotoxic; hit rate 1.4% among 400,000; AID 1347075; note: % is set by controls: 0 for no effect and ±100 for the full control effect; nearly all actives have a fitted effect of over 60% in size
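Multi-concentration cytotoxicity screen in KB-3-1 cells grown in DMEM lacking phenol red with 10% FBS. After 72 h at 37 °C with compound, ATP-dependent luminescence was recorded.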
MCF10A rereplic – induces DNA re-replication in MCF 10a normal breast cells | AID 624296 | MCF 10A DNA re-replication, Hoechst nuclear intensity, 48 h | Potency, µM (series often up to 46.1 µM), inactives show at the top dose activity, positive = re-replication, hits mostly activators | hit rate 2.9% among 350,000; note: % of control where 0% means no effect; nearly all actives have a fitted effect of over 50% in size
KB-V1 MDR tox – kills drug-selected multidrug resistant KB-V1 cells | Potency, µM (series often up to 46.1 µM), hits mostly cytotoxic | hit rate 3.4% among 400,000 | KB-V1 MDR cells viability, CellTiter-Glo, 72 h; note: % is set by controls: 0 for no effect and ±100 for the full control effect; nearly all actives have a fitted effect of over 60% in size
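qHTS viability screen in drug-selected KB-V1 MDR cells: 72 h compound treatment at 37 degrees C, ATP luminescence end point.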
Numbers without * were called inactive; i = inactive; ? = inconclusive; · = no result given; [ ] = remark or other dose. Unless noted, calls come from the whole dose curve; as a rule, active = well fitted curve in the direction sought with a large enough effect; inconclusive = small, poorly fitted or top-dose-only effect, or another doubt; inactive = no such curve, though single readings can be large; an effect the other way counts as inactive or inconclusive. Potency is the fitted concentration of half-maximal effect.

SMILES | RGS4 inh | SW480 rerep | PTAP TSG101 blk | KB-3-1 tox | MCF10A rereplic | KB-V1 MDR tox
CN(C)c1ncnc2c1ccn2C1OC(CO)C(O)C1O (stereo unspecified) | 1% | 15µM* | -5% | 0.82µM* | 2.3µM* | ?
C(=N\Nc1nc2ccccc2s1)/c1ccc2c(c1)OCO2 | -5% | -4% | 1% | i | 20% | i
CCn1c(SCC(=O)Nc2cccc(Cl)c2)nnc1-c1nonc1NC(C)=O | -19% | · | · | i | · | i
O=S(=O)(Nc1nc(-c2sccc2Cl)cs1)c1cc(Cl)ccc1Cl | -22% | -1% | -9% | i | 8.2µM* | i
CCOC(=O)c1c(NC(=S)N2CCOCC2)sc2c1CCN(C(=O)OCC)C2 | ? | ? | 1% | i | ? | ?
CC1=CC(C)(C)N(S(=O)(=O)c2ccc(C)cc2)c2ccccc21 | -4% | 6% | -8% | 16µM* | 0% | ?
CCOc1ccc(-c2nonc2NC(=O)c2oc3c(C)c(C)ccc3c2C)cc1OCC | -7% | · | · | i | · | i
CCC(OC(=O)c1cc2sccc2n1C)C(=O)NCC1CCCO1 (stereo unspecified) | 14% | -4% | -3% | i | 6% | 23µM*
COc1cccc(NC(=S)NC(=O)c2cncc(Br)c2)c1 | -35% | 18µM* | -1% | ? | 16% | i
NS(=O)(=O)c1ccc(NC(=O)/C=C/c2cccs2)cc1 | -1% | 23µM* | -5% | i | -2% | i
COc1cc(NC(=O)CCCOc2cc(=O)n(C)c3ccccc23)cc(OC)c1OC | 13% | · | · | i | · | i
Cc1nn(C)c(C)c1S(=O)(=O)N(CC(=O)NC1CCCCCC1)c1ccc(C(C)C)cc1 | 8% | -2% | 1% | i | 12µM* | i
COc1cccc2sc(Nc3nc(-c4ccncc4)cs3)nc12 | -34% | ? | 0% | 5.8µM* | 21µM* | 8.2µM*
C=CCn1c(-c2sc3nc(C)cc(C)c3c2N)n[nH]c1=S | 1% | 26% | -1% | i | 9.2µM* | i
Cc1c(C(=O)Nc2nccs2)oc2ccc(F)cc12 | -2% | 2% | -4% | i | -3% | i
COc1cccc(CNC(=O)Cc2ccc(NC(=O)N3CCSc4ncccc43)cc2)c1OC | 25% | · | · | i | · | i
CC(=O)Oc1ccc(N2C(=O)C3C(C2=O)C(C(=O)c2ccc(Cl)cc2)N2CCCC32)cc1 (stereo unspecified) | ? | 4.6µM* | -12% | 18µM* | 18µM* | ?
N#Cc1cc2c(=O)n3ccccc3nc2n(Cc2cccnc2)c1=O | -8% | 2.3µM* | -8% | i | 12µM* | i
Cc1ccc(-c2cc(C(=O)N/N=C/c3ccc([N+](=O)[O-])o3)c3ccccc3n2)o1 | -12% | ? | -1% | i | ? | ?
O=C(C1CCCN(S(=O)(=O)c2ccccc2[N+](=O)[O-])C1)N1CCCC1 (stereo unspecified) | -10% | -1% | -1% | i | -7% | 12µM*
Cc1cc2cc(CN(Cc3cccs3)C(c3nnnn3C(C)(C)C)C(C)C)c3nnnn3c2cc1C (stereo unspecified) | 26% | -3% | 1% | i | 2% | 1.8µM*
COc1ccccc1/C=C/C(=O)c1cc(Br)ccc1OC(=O)c1ccco1 | ? | ? | -4% | ? | 10µM* | ?
NCCNc1ccc([N+](=O)[O-])c(Sc2nc3ccccc3[nH]2)c1 | -24% | 12% | -1% | i | -35% | i
C/C(=N\NC(=O)c1c(Cl)cnn1C)c1cccc(NC(=O)COc2ccccc2)c1 | 31% | 4% | 0% | i | 16µM* | i
C[C@]12CC[C@H]3c4ccc(O)cc4CC[C@@H]3[C@H]1CC[C@@H]2OP(=O)(O)O | · | -6% | · | · | 0% | ·
SMILES | RGS4 inh | SW480 rerep | PTAP TSG101 blk | KB-3-1 tox | MCF10A rereplic | KB-V1 MDR tox
Cc1ccccc1Nc1c(-c2ccc(Br)o2)nc2ccc(Cl)cn12 | 7% | · | · | i | · | i
CCCCCCCCN1C(=O)[C@H](CC(=O)NCCCOCCCC)C[C@@]2(C(=O)OC)CCCCC=C12 | · | · | · | ? | · | 13µM*
COc1cc(C(=O)N2CCN(c3cc(Cl)ccc3Cl)CC2)cc(OC)c1OC | -3% | 1.2µM* | -1% | 0.33µM* | ? | ?
COc1ccc(/C=N/Nc2nonc2N)c(OC)c1 | -13% | ? | 1% | ? | -4% | 4.1µM*
CCc1nc2ccc(C(=O)NCc3ccc(N(C)C)cc3)cc2nc1CC | 22% | · | · | i | · | i
COc1ccc(NC(=O)C2CCN(S(C)(=O)=O)CC2)cc1 | 13% | 0% | -11% | i | ? | i
COc1ccc(C(=O)CCNc2cccc(Cl)c2)cc1 | -10% | 0% | -5% | i | -6% | i
CCOC(=O)/C(=C/C=C1\Sc2ccccc2N1CC)C(C)=O | -9% | 11% | ? | i | 17% | i
CCOC(=O)c1ccccc1Nc1nc2ccc(C)cc2n2nnnc12 | -9% | · | · | i | · | i
CC(=O)N1c2ccc(S(=O)(=O)NCC3CCC(C(=O)Nc4cccc(F)c4)CC3)cc2CC1C (stereo unspecified) | -28% | · | · | · | · | ·
COc1ccc(C(=O)Nc2ccc(-c3nc4ncccc4o3)cc2C)cc1Br | 23% | · | · | i | · | i
Cc1ccc(C2CN(C)C3(C(=O)Nc4ccccc43)C23COc2ccccc2C3=O)cc1 (stereo unspecified) | 10% | ? | -4% | ? | ? | 21µM*
COc1ccc(-n2c(=O)c3ccccc3n(CC(=O)NCCc3ccc(OC)c(OC)c3)c2=O)cc1 | -9% | · | · | i | · | ?
COc1ccc(NC(=O)N2CCN(S(=O)(=O)c3ccc4c(ccn4C)c3)CC2)cc1OC | -25% | · | · | i | · | i
COc1cc(-c2nnc(-c3ccccc3)o2)cc(OC)c1OC | -12%[11.4 µM] | -3% | 0% | i | 23% | 9.2µM*
Cc1nn(CCCC(=O)NCCc2ccc(Cl)cc2)c(=O)c2c1sc1ccccc12 | -38% | · | · | i | · | i
CCc1ccc(OCCn2c(CCNC(=O)C3CCCCC3)nc3ccccc32)cc1 | -15% | · | · | i | · | i
FC(F)Sc1ccc(-n2cc(-c3ccc(Cl)cc3)[n+]3c2CCC3)cc1 | -6% | 1% | -2% | 18µM* | 3% | i
COc1ccc(-c2csc(NC(=O)C3CC(=O)N(c4ccc5c(c4)OCCO5)C3)n2)cc1 (stereo unspecified) | -22% | · | 0% | i | 22% | 21µM*
Cc1cc[n+](CCC2CCCCC2)cc1 | · | · | · | 21µM* | · | i
C/C(=N\NC(=O)c1ccccc1OCc1ccc(F)cc1)c1ccccn1 | 16% | 2% | -3% | 12µM* | 24% | ?
